p53ts 32C kill = qHTS Screen for Compounds that Selectively Target Cancer Cells with p53 Mutations: Cytotoxicity of p53ts Cells at the Permissive Temperature. H1299-p53A138V at 32C, ATP luminescence viability, 24 h. AID 924, 2007. Potency, µM (series often up to 46.1 µM), for the others: at the top dose activity change, negative = cytotoxicity, most hits filed as cytotoxic. actives 0.93% (n = 130,000);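 further: potency means the concentration at half of the fitted maximal effect; 0% = DMSO and -100% = full killing by reference compound; nearly all actives have a fitted effect of over 55% in size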
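ATP-content luminescence (ATPlite) read-out after 24 h compound exposure at 32C in H1299-p53A138V cells (600/well). Tested up to 46 uM. Normalized to DMSO (0%) and 100 uM tamoxifen (100% killing); Hill-fit AC50.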
IkB signaling = IkB Signaling; ABC-DLBCL IkBa-CBG/CBR dual luciferase ratio, 4 h; response scale: scaled: untreated 0%, proteasome inhibitor 100%; Potency, µM (doses to about 57.1 µM), inactives show at the top dose IkBa stabilization activation; actives 0.04% (n = 110,000); AID 445, 2006; active means well fitted curve in the direction sought with a large enough effect in the signal ratio, not every such curve was filed as active; inconclusive means small, poorly fitted or top-dose-only effect, or a change in a side signal; the % refers to the signal ratio;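 further: potency means the concentration at half of the fitted maximal effect; the direction sought is a rising ratio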
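Luminescence ratio of IκBα-fused green versus native red beetle luciferase in OCI-Ly3 cells, 4 h post-doxycycline with compound; red signal alone, scaled from basal (0%) to zero light (-100%), flagged nonspecific or cytotoxic effects.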
Imprint erasure = qHTS Assay for Compounds that Induce Erasure of Genomic Imprints. actives 0.02% (n = 110,000). Potency, µM (series often up to 60.7 µM), without a hit: at the top dose activity change, positive = activation, usual class: activators. mouse ES Peg3-LacZ reporter, beta-gal luminescence, 40 h. AID 1948, 2009; further: potency means the concentration at half of the fitted maximal effect
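Each well holds 300 Peg3LacZ-Neo (maternal) female ES cells incubated 40 h at 37C, 5% CO2. LacZ is measured by BetaGlo luminescence, with AC50 and maximum efficacy derived from dose-response curves.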
IMPase inh = qHTS Assay for Identifying the Cell-Membrane Permeable IMPase Inhibitors; Inositol monophosphatase 1 (Rattus norvegicus), P97697; CHO-M1 cells, IP1 accumulation, HTRF TR-FRET ratio; inhibition (IP1 accumulation), % at 46.1 µM; 120,000 tested, under 10 active; AID 901, 2007; active means well fitted curve in the direction sought with a large enough effect in the signal ratio, not every such curve was filed as active; inconclusive means small, poorly fitted or top-dose-only effect, or a change in a side signal; inactive means no such curve, though single readings can be large or run the other way; the % refers to the signal ratio;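 further: cells stimulated with carbachol in lithium chloride buffer; plate controls were DMSO basal wells for no effect and reference inhibitor wells for full effect; higher means more IMPase inhibition seen as more IP1 and lower FRET ratio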
Target sequence (P97697 whole entry, looked up): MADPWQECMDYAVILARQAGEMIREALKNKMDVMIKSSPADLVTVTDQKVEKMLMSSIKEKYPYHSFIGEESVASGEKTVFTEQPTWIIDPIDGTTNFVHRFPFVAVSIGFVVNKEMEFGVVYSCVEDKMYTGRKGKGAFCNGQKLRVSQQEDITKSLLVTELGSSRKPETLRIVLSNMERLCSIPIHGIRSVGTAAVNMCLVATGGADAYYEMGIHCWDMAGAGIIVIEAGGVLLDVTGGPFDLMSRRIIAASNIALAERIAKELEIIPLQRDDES
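Seeded CHO-M1 cells were dosed with compound at up to 46 uM, stimulated with carbachol for 30 min, then lysed in IP-One detection reagents. Higher IP1 lowers the TR-FRET signal.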
p53ts 39C kill = qHTS Screen for Compounds that Selectively Target Cancer Cells with p53 Mutations: Cytotoxicity of p53ts Cells at the Nonpermissive Temperature; Potency, µM (series often up to 46.1 µM), inactives show at the highest dose activity change, negative = cell killing, most hits filed as cytotoxic; actives 1.5% (n = 130,000); H1299-p53A138V viability at 39C, ATP luminescence, 24 h; further: potency means the concentration at half of the fitted maximal effect; on the % scale 0 is the no-effect control and ±100 the full control effect; nearly all actives have a fitted effect of over 55% in size
Luciferase inh = qHTS Assay for Inhibitors of Firefly Luciferase; Luciferin 4-monooxygenase (Photinus pyralis), P08659; purified firefly luciferase, luminescence, 8 min; Potency, µM (doses to about 57.1 µM), without a hit: top-dose activity change, negative = inhibition, actives largely listed as inhibitors; actives 2.2% (n = 72,000); AID 411, 2009; further: potency means the concentration at half of the fitted maximal effect; on the % scale 0 is the no-effect control and ±100 the full control effect; nearly all actives have a fitted effect of over 40% in size
Target sequence (P08659 whole entry, looked up): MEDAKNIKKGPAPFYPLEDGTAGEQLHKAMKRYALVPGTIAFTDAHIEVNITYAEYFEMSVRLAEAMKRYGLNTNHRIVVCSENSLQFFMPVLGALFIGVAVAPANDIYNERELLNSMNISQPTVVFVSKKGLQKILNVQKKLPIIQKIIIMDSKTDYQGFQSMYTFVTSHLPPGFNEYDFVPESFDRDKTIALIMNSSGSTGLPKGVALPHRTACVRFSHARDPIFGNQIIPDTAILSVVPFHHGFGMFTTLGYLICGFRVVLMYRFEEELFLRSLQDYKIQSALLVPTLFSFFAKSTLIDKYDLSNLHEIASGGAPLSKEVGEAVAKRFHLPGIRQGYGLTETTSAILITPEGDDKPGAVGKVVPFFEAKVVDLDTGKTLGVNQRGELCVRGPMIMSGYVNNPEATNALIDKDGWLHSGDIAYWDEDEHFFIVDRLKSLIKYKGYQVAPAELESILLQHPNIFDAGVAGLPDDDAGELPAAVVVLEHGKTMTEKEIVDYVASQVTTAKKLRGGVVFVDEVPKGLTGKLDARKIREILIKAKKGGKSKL
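Here, luciferase activity is measured as luminescence following an 8 min room-temperature reaction at 10 uM ATP, pH 7.2. Every library sample is titrated.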
* marks the source's active call; other numbers are inactive results; ? = inconclusive; · = no result given; ! = not active in a repeat; [ ] = dose if it differs, or a comment. The full list was thinned out, with hits kept by preference. Unless noted, the call rests on the fitted dose curve; in most records, active means well fitted curve in the direction sought with a large enough effect; inconclusive means small, poorly fitted or top-dose-only effect, or another doubt; inactive means no such curve, though single readings can be large; an effect the other way counts as inactive or inconclusive.

SMILES | p53ts 32C kill | IkB signaling | Imprint erasure | IMPase inh | p53ts 39C kill | Luciferase inh
CCn1c(/C=N/c2nc3ccccc3n2C)nc2ccccc21 | · | · | · | 7.4 | · | ·
Cn1nnc(NC(=O)c2cccc(F)c2)n1 | -8.0% | -0.6% | -34.2% | -3.2 | 7.2% | -1.3%
Cc1ccc(-c2nc3ccccc3[nH]2)cc1NC(=O)COc1ccccc1[N+](=O)[O-] | 15.8µM* | ? | -15.1%[10.9 µM] | · | 7.94µM* | ·
Cc1ccc(NC(=O)Cn2c(=O)n(Cc3ccco3)c(=O)c3ccc(C(=O)NC4CCCC4)cc32)c(C)c1 | -26.5% | -1.1% | -12.3%[10.9 µM] | · | 12.6µM* | ·
O=C(NC1CC(=O)N(c2cccc(F)c2)C1)C1CCCC1 (stereo unspecified) | -4.5% | -0.4% | -8.9%[10.9 µM] | · | -17.5% | ·
Cc1ccc(NC(=O)c2ccccc2)s1 | 3.98µM* | 12.6% | -75.0% | -0.5 | 7.94µM* | 7.94µM*
O=C(O)CSc1nnc(-c2ccc3c(c2)OCO3)o1 | · | · | · | -4.0 | · | ·
CCC(=O)Nc1cccc(-c2nnc(SCC(=O)c3ccccc3)n2C)c1 | -6.2% | 15.8% | -80.7% | 2.0 | -3.7% | 15.8µM*
COc1ccc(C2=NOC(CN3C(=O)c4ccccc4S3(=O)=O)C2)cc1 (stereo unspecified) | ? | ? | -14.5% | -2.5 | 31.7% | 15.8µM*
CC(=O)Nc1ccc2nc(-c3ccccn3)[nH]c2c1 | 3.98µM* | 0.7% | -77.9% | -4.6 | 6.31µM* | 12.6µM*
CCOc1ccc(CNC(=O)c2ccccc2NC(=O)c2nsc3ccccc23)cc1 | ? | 2.4% | ? | · | 10µM* | ·
COC(=O)C1C(=O)c2c([nH]c(C(=O)OC3CCCC3C)c2C)CC1C (stereo unspecified) | ? | 10.1% | -25.8% | 3.1 | -28.3% | 10µM*
Cc1nn2cc(-c3ccccc3)nc2s1 | 10µM* | ? | -86.2% | -0.5 | 10µM* | 10µM*
CCc1cccc(NC(=O)c2ccc3c(=O)n4nc(Nc5ccccc5OC)sc4nc3c2)c1 | 3.16µM* | -0.3% | -17.8%[10.9 µM] | · | 5.01µM* | ·
COc1ccccc1N1CCN(CC(O)COc2ccc(C)cc2C(C)(C)C)CC1 (stereo unspecified) | -24.5% | ? | -13.2%[10.9 µM] | 0.5 | 25.1µM* | ·
C[C@@H]1O[C@@H](OC[C@@H]2O[C@@H](Oc3c(-c4ccc(O)c(O)c4)oc4cc(O)cc(O)c4c3=O)[C@H](O)[C@H](O)[C@@H]2O)[C@H](O)[C@H](O)[C@@H]1O | · | -1.2%[11.4 µM] | · | · | · | -1.0%[11.4 µM]
CCCN1C[C@@H](CSC)C[C@H]2c3cccc4[nH]cc(c34)C[C@@H]21 | -15.4% | -4.6% | · | 2.2 | 5.5% | 3.0%
CSc1ccc2c(c1)[C@H](N1CCN(C)CC1)Cc1ccccc1S2 | 25.1µM*! | ? | -20.2% | 18.1 | 31.6µM* | -0.6%
COc1ccc(N2C(=O)CSC2c2ccc3c(c2)OCO3)cc1 (stereo unspecified) | 2.9% | 0.5% | -9.9% | 8.8 | -5.4% | 2.5%
CN=c1scc(C)n1/N=C/c1ccc(O)cc1O | 5.01µM* | ? | -81.5% | 12.0 | 5.01µM* | 3.98µM*
O=c1cc(-c2ccccc2)nc2cc(-c3ccc(F)cc3)[nH]n12 | -20.5% | ? | -37.0%[10.9 µM] | · | 10µM* | ·
Nc1ccc2ncccc2c1 | ? | 2.7% | -27.6% | 20.2 | 3.16µM* | -11.6%
COc1ccccc1N1CCN(CC(O)COc2cc(C)cc(C)c2)CC1 (stereo unspecified) | -4.6% | ? | -13.0%[10.9 µM] | 6.8 | -17.7% | ·
O=C(Nc1cccnc1)c1cc2c(ccc3ccccc32)o1 | -29.6% | ? | -49.8% | -11.6 | ? | 3.98µM*
CC(C)COc1ccc(-c2nnc(-c3ccco3)o2)cc1 | ? | ? | · | -10.2 | ? | 15.8µM*
SMILES | p53ts 32C kill | IkB signaling | Imprint erasure | IMPase inh | p53ts 39C kill | Luciferase inh
Cc1ccc(C)c(N2CCN(C(=O)C3CCN(C(=O)c4cc5sccc5n4C)CC3)CC2)c1 | 27.6% | ? | -16.5%[10.9 µM] | · | -25.6% | ·
CC(=O)Nc1ccc2nc(-c3ccncc3)[nH]c2c1 | · | · | · | -9.1 | · | ·
CCCCN(CC)CCCNC(=O)c1ccc2c(c1)N(Cc1ccc(C)cc1)C(=O)c1ccccc1S2 | ? | -0.4% | -8.7%[10.9 µM] | · | 12.6µM* | ·
COC(=O)[C@@]1(Cc2ccc(OC)cc2)[C@H]2c3cc(C(=O)N(C)C)n(Cc4ccsc4Br)c3C[C@H]2CN1C(=O)c1ccccc1 | 31.6% | · | -19.0% | · | 23.6% | ·
CC1CN(C(c2cccs2)c2sc3ncnn3c2O)CC(C)O1 (stereo unspecified) | 12.4% | -4.3% | -4.4% | -9.3 | 13.8% | 0.2%
CCc1ccc(C(=O)COC(=O)c2cccs2)cc1 | · | · | · | 4.1 | · | ·
COCCn1c(C)cc(C(=O)COC(=O)c2cncc(Br)c2)c1C | · | · | · | -3.4 | · | ·
O=C(O)c1ccc(NS(=O)(=O)c2cccc3ccccc23)cc1 | -18.5% | · | · | · | -1.2% | ·
Cc1cc2ncc(-c3ccc(Cl)cc3)c(N)n2n1 | ? | 3.4% | -17.4% | 11.1 | ? | 12.6µM*
C[C@H]1CC(C)(C)C[C@@](OCCN2CCCCC2)(c2ccccc2)C1 | -5.2%[9.22 µM] | -1.9%[11.4 µM] | -11.2%[10.9 µM] | · | -3.8%[9.22 µM] | 2.9%[11.4 µM]
O=C1[C@@H]2[C@@H]3C=C[C@H]([C@@H]2C(=O)N1CN1CCSCC1)[C@@H]1[C@@H]2C(=O)N(CN4CCSCC4)C(=O)[C@@H]2[C@H]31 | 2.6%[9.22 µM] | -0.2%[11.4 µM] | · | · | 8.9%[9.22 µM] | 2.3%[11.4 µM]
Cc1ccc(-n2sc3ccccc3c2=O)cc1S(=O)(=O)N1CCCCC1 | -22.6% | 3.0% | -77.9% | 5.1 | -1.9% | 15.8µM*
COC(=O)[C@@]1(C)CCC[C@@]2(C)c3ccc(O)c(C(C)C)c3CCC21 (stereo partly specified) | ? | · | -36.1% | · | 20µM* | ·
COC(=O)Cc1c(C)c2ccc(OCC(C)=O)c(C)c2oc1=O | ? | -1.0% | -12.9% | 8.1 | ? | -2.3%
c1ccc(-n2ncc3c(NCC4CCCO4)ncnc32)cc1 (stereo unspecified) | · | · | · | -1.1 | · | -27.5%[25.5 µM]
COCc1oc2ccc(NS(=O)(=O)c3ccc(C)cc3)cc2c1C(=O)OC | 10.6% | ? | -27.0%[10.9 µM] | -1.5 | -12.0% | ·
COC(=O)CC1C(C)(C)C(OC(C)=O)C2CC3C4CC(=O)OC(c5ccoc5)[C@]4(C)CCC3[C@@]1(C)C2=O (stereo partly specified) | 8.0% | · | 28.7% | · | -2.4% | ·
O=C1NC(=O)[C@@H]2C3c4ccccc4C=CN3[C@H](C(=O)c3cccs3)[C@H]12 (stereo partly specified) | -1.1% | 8.5% | -0.5% | -5.8 | -5.3% | 25.1µM*
CN1CCN(CCCN2c3ccccc3Sc3ccc(Cl)cc32)CC1 | 15.8µM*! | -0.4%[25.6 µM] | -24.2% | 3.1[20.6 µM] | 20µM* | -0.5%[25.5 µM]
O=C(COC(=O)c1cccs1)c1ccc2c(c1)OCCO2 | ? | 3.4% | -43.8% | -6.7 | -26.8% | 0.316µM*
